Results on 17 compounds are retold here after ChEMBL document CHEMBL3433997, “St. Jude Leishmania screening dataset” (2016).

What is called inhibition is the drop in the measured response relative to a control, in per cent.

Assay type in all cases: functional
For test [1], the target named is Solute carrier family 2, facilitated glucose transporter member 1 (Homo sapiens) (UniProt P11166). Put plainly: ST_JUDE_LEISH: Cytotoxicity at 2uM final concentration against transgenic Leishmania Mexicana promastigotes LmGLUT1 that are glucose transport deficient and complemented with the human glucose transporter GLUT1. Activity is measured by DNA content using SYBR green in vitro.
Solute carrier family 2, facilitated glucose transporter member 1 (Homo sapiens), sequence (P11166 whole entry): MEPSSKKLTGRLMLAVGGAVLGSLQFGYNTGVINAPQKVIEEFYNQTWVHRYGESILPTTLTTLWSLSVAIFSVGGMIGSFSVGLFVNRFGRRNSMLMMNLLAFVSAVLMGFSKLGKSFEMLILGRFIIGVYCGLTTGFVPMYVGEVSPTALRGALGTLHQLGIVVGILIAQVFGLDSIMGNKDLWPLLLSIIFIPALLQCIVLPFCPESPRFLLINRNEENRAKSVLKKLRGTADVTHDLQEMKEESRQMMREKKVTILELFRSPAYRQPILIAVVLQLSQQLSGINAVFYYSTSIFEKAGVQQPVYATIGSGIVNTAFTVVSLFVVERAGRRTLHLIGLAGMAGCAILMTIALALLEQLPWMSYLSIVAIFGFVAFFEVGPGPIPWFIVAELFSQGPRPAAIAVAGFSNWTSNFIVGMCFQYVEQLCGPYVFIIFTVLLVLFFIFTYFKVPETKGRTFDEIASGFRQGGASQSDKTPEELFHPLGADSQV

Test [2] has as its target Hexose transporter 1 (Plasmodium falciparum) (UniProt O97467). Put plainly: ST_JUDE_LEISH: Cytotoxicity at 2uM final concentration against transgenic Leishmania Mexicana promastigotes LmPfHT that are glucose transport deficient and complemented with the Plasmodium falciparum hexose transporter. Activity is measured by DNA content using SYBR green in vitro.
Test [3] concerns the target Glucose transporter (Leishmania mexicana) (UniProt O61059). In words: ST_JUDE_LEISH: Cytotoxicity at 2uM final concentration against transgenic Leishmania Mexicana promastigotes LmGT2 that are glucose transport deficient and complemented with the L. Mexicana glucose transporter 2. Activity is measured by DNA content using SYBR green in vitro.

Consider `COc1ccc2nccc([C@@H](O)CN3CCC(NCCNc4ccccn4)CC3)c2c1`, for which the inhibition stood at 8.79% in test [1], 9.69% in test [2] and 6.24% in test [3].
Take `CN(C)C(CNC(=O)c1cc(-c2ccncc2)c(-c2ccc(Cl)c(O)c2)o1)c1ccccc1` (stereo unspecified): the inhibition in test [1] was found to be 1.95%; in test [2] it was 1.6%; in test [3], 8.87%.
Consider `Cc1cc(OCCCNC(=N)c2ccc3ccccc3c2)c(C(C)C)cc1Cl`, for which the inhibition was 2.28% in test [1], 2.39% in test [2] and -0.77% in test [3].
Turning to `Cc1nc2ccc(Nc3nccc(-c4c(-c5cccc(NC(=O)c6c(F)cccc6F)c5)nn5ccccc45)n3)cc2nc1C`, the inhibition in test [1] is 2.58%; in test [2], 4.37%; in test [3], -1.39%.
For `COc1ccc2ncc(F)c(NC(=O)C3CCC(NCc4cc5cc(F)cc(F)c5[nH]4)CC3)c2n1` (stereo unspecified), the inhibition in test [1] came out at 68.5%; in test [2], 78.5%; in test [3] it was 82.5%.
The matching figures for `Fc1cccc(COc2ccc(Nc3ncnc4sc(C#C[C@H]5CC[C@H](CN6CCOCC6)N5)cc34)cc2Cl)c1`: 0.36%, -0.26% and -0.26%.
In the case of `CCN(CCCN1CCCCC1)c1cc(C)nc(Nc2ccc3c(c2)CCC3)n1`, the inhibition in test [1] is -1.26%; in test [2], 1.07%; in test [3], 0.58%.
`NC1CCN(Cc2ccc(-c3cccc(-c4nc5cc(F)ccc5[nH]4)c3)cc2)C1` (stereo unspecified): the inhibition in test [1] was determined as 16.9%; in test [2], 14.7%; in test [3], 12.8%.
For `O=C(Nc1ccc(N2CCN(Cc3ccccc3Cl)CC2)cc1)c1ccc([N+](=O)[O-])o1`, the inhibition in test [1] is 71.5%; in test [2] it was 51.2%; in test [3], 11.1%.
Take `O=C(/C=C/c1ccc(Cl)c(Cl)c1)NCCCCCN1CCCC(c2c[nH]c3ccccc23)C1` (stereo unspecified): the inhibition in test [1] was determined as 5.68%; in test [2], 5.33%; in test [3], 5.49%.
For the compound `CCOC(=O)c1ccc(NC(=O)N[C@@H](Cc2ccccc2)C(=O)NC2CCN(Cc3ccc(O)cc3)C2)cc1` (stereo partly specified), the inhibition in test [1] is -1.09%; in test [2], 1.43%; in test [3] it was -7.4%.
As for `CCCC1(C)CSc2ccccc2C(c2ccccc2)N1` (stereo unspecified), the inhibition in test [1] worked out at 4.9%; in test [2], 6.11%; in test [3] it was 7.67%.
Consider `CCCCCCCN(CCCCCCC)CCCC(=O)Nc1ccnc2ccc(OC)cc12`, for which the inhibition was 1.2% in test [1], 1.31% in test [2] and -1.2% in test [3].
Take `CS(=O)(=O)Nc1cccc(-c2cnc3[nH]cc(-c4ccc(C(=O)O)c(F)c4)c3c2)c1`: the inhibition in test [1] was -2.02%; in test [2], -1.06%; in test [3], 1.09%.
Turning to `COc1ccccc1C(C)NCC(=O)Nc1cccc(C(=O)Nc2cccc(C(F)(F)F)c2)c1` (stereo unspecified), the inhibition in test [1] was 3.9%; in test [2], -0.5%; in test [3], 4.16%.
On to `CC(=O)Nc1ccc(CN2CCC(NC(=O)c3cc(-c4ccc(N(C)C)cc4)cs3)C2)cc1` (stereo unspecified), for which the inhibition in test [1] was found to be 1.62%; in test [2], 3.72%; in test [3], 4.39%.
For the compound `CN(C)CCCOc1cccc(NC(=O)Nc2ccc(-c3ccccc3)cc2)c1`, the results for the inhibition in test [1], in test [2] and in test [3] were -1.01%, -1.23% and -3.41%, respectively.
